High-throughput results (PubChem BioAssay)
A selection follows.
aSyn 5UTR act = Activators via SNCA 5'UTR binding, MLPCN | alpha-synuclein 5'UTR reporter, activators screen | activity score, % (tested at 7.5 µM), hits read low | actives 7.1% (n = 300,000) | AID 1814, 2009; in the data active = activity score below about -60%
* = called active by the depositor.

SMILES	aSyn 5UTR act
CCCc1ccc(-c2ccc(F)c(N)c2)nc1	98.8
COc1ccc2oc(=O)c(-c3nnc(N)s3)cc2c1	-97.0*
Cc1ccc(C2NC(=O)c3c(sc4c3CCN(C)C4)N2)s1 (stereo not drawn)	-72.1*
CC(=O)Nc1ccccc1C(=O)C(=O)Nc1cccc(Br)c1	-78.8*
C/C(=N\NC(=O)c1n[nH]c2c1CCC2)c1cccs1	107.2
COc1ccc(C(=S)Nc2ccc(N(C)C)cc2)cc1	-99.4*
COc1ccc(-c2nc3cccc(C)n3c2NCC2CCCO2)cc1O (stereo not drawn)	-99.4*
COc1ccccc1NC(=O)Nc1ccc(-n2ccc(C(F)(F)F)n2)cc1	-211.5*
CC1(C)CCC(=O)N2CC[C@H]3C[C@H](OC(=O)Nc4ccc5c(c4)OCO5)C[C@@H]1[C@H]32	-105.1*
c1ccc(-n2ncc3c(NCc4ccccn4)ncnc32)cc1	-69.2*
COc1ccc(C2CC(c3ccc4ccccc4c3)=NN2C(=O)CN2CCC(C(N)=O)CC2)cc1 (stereo not drawn)	-133.7*
CCOC(=O)Nc1nc(-c2ccc(F)cc2F)cs1	-147.9*
COc1ccc2cc(C#N)c(SCC(=O)NNC(=O)Cc3ccccc3)nc2c1	-78.1*
O=c1c2c(nc3c(-c4cccc(Br)c4)c[nH]n13)CCCC2	68.7
Clc1ccc(N/N=C/c2cccnc2)cc1	-123.4*
CCOc1ccc(N(C(=O)c2ccccc2Cl)C2=NC(C)(C)CS2)cc1	-79.0*
O=C(Nc1cccc(-c2nc3ccccc3s2)c1)C1=COCCO1	-81.5*
COc1ccc(Nc2cccc3ccccc23)cc1	-72.4*
N/C(=N\OC(=O)c1ccco1)c1ccccc1	-275.0*
Cc1nc2nc(-c3cccs3)[nH]c2cc1Br	-148.9*
O=C(CSc1ccc(Cl)cc1)Nc1cc(-c2nc3ncccc3o2)ccc1Cl	-73.7*
O=C(/C=C/c1ccc([N+](=O)[O-])cc1)Nc1cccnc1	-149.5*
CC(C)(C)n1cnc2cc(NC(=O)c3ccco3)ccc21	-88.4*
Cc1cc(N2CCOCC2)n2ncc(-c3ccccc3Cl)c2n1	-160.4*
CCN(CC)C(=O)c1cc(-c2ccc(Br)cc2)on1	-152.4*
SMILES	aSyn 5UTR act
Nc1nc(CSc2ccccc2)nc(N2CCCCC2)n1	-128.5*
O=C(/C=C/c1ccccc1F)c1ccoc1	-68.4*
O=C(c1ccc2c(c1)OCO2)N1CCN(c2cccc(C(F)(F)F)c2)CC1	-77.3*
O=C(NCCc1ccccc1)C(=O)Nc1ccc2c(c1)OCCO2	-136.8*
CCCCNC(=S)Nc1ccc(SC(F)F)cc1	-163.7*
CC(=O)c1ccc(OCc2ccccc2)c(C)c1O	-107.7*
Cc1[nH]n(-c2ccccc2)c(=O)c1N=Nc1ccc2c(c1)OCCO2	-220.3*
O=C(Nc1ccc(F)cc1F)c1cc2nc3c(c(C(F)(F)F)n2n1)CCCC3	-78.8*
c1ccc(Cn2c(Sc3nnnn3-c3ccccc3)nnc2-c2ccccc2)cc1	-73.9*
O=C(c1ccccc1)c1cc([N+](=O)[O-])ccc1N1CCOCC1	101.3
Cc1cccc(/C=C2\CCC(=C3SCCCS3)C2=O)c1	85.2
Cc1cccc(-n2cc(-c3ccc([N+](=O)[O-])cc3)[nH]c2=S)c1	-80.2*
CCCCCCc1ccc(-c2ncc(N)cn2)cc1	-67.7*
CCOc1ccc(N(CC(=O)NCc2ccc(OC)cc2)S(C)(=O)=O)cc1	-80.7*
CN(C)c1ccc(/C=N/N=C/c2ccccc2O)cc1	-171.1*
Cc1cccc(NC(=O)c2cc(-c3cc(C)c(C)cc3O)n[nH]2)c1	-233.8*
O=C(CSc1nnc2ccc3ccccc3n12)N1CCOCC1	-94.3*
CCOC(=O)c1sc(NC(=O)c2cncc(Br)c2)nc1C	-105.4*
CCOC(=O)Cc1c(C)nc2c(-c3ccccc3)cnn2c1C	-70.3*
N/C(=N\OC(=O)c1ccccc1)c1cccnc1	-128.2*
C/C(=N\OCc1ccc(C#N)cc1)c1ccccc1	-119.8*
O=C(c1cc2cc(Br)ccc2o1)N1CCCC1	-63.5*
Cc1ccccc1-c1nnc(SCc2ccccc2F)o1	-148.7*
O=C(NC(=S)Nc1nc2c(s1)CCCC2)c1ccccc1	-344.8*
O=C(Nc1nnc(Cc2ccccc2)s1)Nc1ccccc1F	-103.4*
SMILES	aSyn 5UTR act
O=C(Nc1ccc(C(=O)N2CCCC2)cc1)c1ccccc1F	-65.4*
CN(C)c1ccc(/C=C2\CCC/C(=C\c3ccccc3)C2=O)cc1	-81.1*
OCc1ccc(O)c2ncccc12	65.6
COc1ccc(NC(=O)CCC(=O)N/N=C/c2ccc([N+](=O)[O-])s2)cc1	-79.1*
N=C1C(c2nc3ccccc3s2)=C(O)CN1Cc1ccccc1	-341.5*
CC(/C=N/NC(=O)c1sc(N)nc1C)=C\c1ccccc1	-115.7*
CCCCSc1nnc(-c2ccc(C)cc2)n1C	-109.3*
CN(/N=C/c1ccc(N(C)C)cc1)C1=NS(=O)(=O)c2ccccc21	-97.1*
COc1ccc(NC(=O)Nc2ccccn2)cc1OC	-79.4*
Cc1ccc(OCc2cnc(Cl)s2)c(C)c1	-134.3*
CCOC(=O)/C(=C\c1ccccc1)NC(=O)c1ccccc1	-105.1*
CCCCN(C(=O)NC(=O)Nc1cccc(C)c1C)S(C)(=O)=O	-92.0*
CCOC(=O)CSC1=C(C#N)C(c2ccc(C)o2)CC(=O)N1 (stereo not drawn)	78.1
COc1ccc(NC(=O)Nc2cnccn2)cc1	-80.1*
OC1CCN(C(=S)Nc2ccc(Nc3ccccc3)cc2)CC1	-116.3*
Cn1cccc1C(=O)NCCc1ccc(Cl)cc1	-162.4*
CC(C)CCNCC(O)CON=C1c2ccccc2-c2ccccc21 (stereo not drawn)	86.2
COc1ccc2[nH]c3c(=O)n4c(nc3c2c1)SCCC4	-92.1*
O=C(/C=C/c1ccc(OCCCF)cc1)Nc1ccnc(-c2cccnc2)n1	-121.3*
O=C(Nc1ccccn1)c1ccc(S(=O)(=O)N2CCCCCC2)cc1	-86.6*
CC1CCc2nc(NC(=O)CN3CCOCC3)sc2C1 (stereo not drawn)	-91.9*
Cc1ccsc1CN(C)C(=O)CCc1nnc(COc2ccccc2)o1	-62.3*
CCN(CC)C(=O)C(=O)Nc1ccc(F)c(Cl)c1	-130.9*
c1ccc(SCc2nc3ccccc3[nH]2)nc1	-75.1*
COc1ccc(/C=C2\CCC/C(=C\C=N\N(C)C)C2=O)cc1	-427.3*
SMILES	aSyn 5UTR act
O=C(Nc1ccc2oc(-c3cccc4ccccc34)nc2c1)c1ncn[nH]1	-183.8*
CCC(C)(C)C1CCC(=NNC(=O)c2ccoc2C)CC1 (stereo not drawn)	-111.8*
O=C(Nc1scc(-c2ccc(F)cc2)c1C(=O)O)c1ccco1	-76.7*
CC(/C=N/NC(=O)c1cc(-c2ccc(Cl)cc2)nc2ccccc12)=C\c1ccco1	85.3
CCCOc1ccc(CSc2nc3ccccc3[nH]2)cc1	-126.6*
O=[N+]([O-])c1ccc(CSc2nc3ccccc3[nH]2)cc1	-114.2*
COc1ccccc1/C=N/NC(=O)c1nnn(-c2nonc2N)c1-c1cccs1	-80.1*
COc1ccc(NC(=S)N2CCc3ccccc3C2)cc1	-81.8*
Cc1ccc(NC2Nc3cc(C)nn3S2)c(C)c1 (stereo not drawn)	-138.3*
Cc1ccc(-c2[nH]n3c(=O)c4c(nc3c2C)CCCC4)cc1	-74.9*
Cc1ccc(NC(=O)c2ccc3nc[nH]c3c2)nc1	-95.8*
O=C(N/N=C\c1ccc(Oc2ccccc2)cc1)c1csnn1	-95.9*
Cc1cccc(C(=O)NCC(=O)OCC(=O)c2cc(C)n(CC3CCCO3)c2C)c1 (stereo not drawn)	-101.8*
CCCn1nnc(NC(=O)c2cccc(Cl)c2)n1	-64.4*
O=C(Nc1nc2c(s1)CN(Cc1ccccc1)CC2)C1CCC1	-107.7*
O=C(O)c1ccc(Cn2nnc3sc4c(c3c2=O)CCCC4)cc1	-151.3*
